These entries were drawn from the full list.
aSyn 5UTR act = Activators working through SNCA 5'UTR binding (MLPCN). activity score, % (tested at 7.5 µM), hits read low. alpha-synuclein 5'UTR reporter, activators screen. AID 1814. 300,000 compounds, 7.1% hits; in the data active = activity score below about -60%
The depositor's hits bear a star.

SMILES	aSyn 5UTR act
Cc1ccc(C(=O)Nc2cccc3cccnc23)cc1C	-87*
CCCN1CCC(=O)N([C@H](CSc2ccc(C)cc2)CC(C)C)CC1	-175*
COc1ccc(Cc2nc3ccc(C(=O)N4CCCC4)cc3o2)cc1	-155*
CCCC(=O)N1CCN(c2nc3ccc(Cl)cc3s2)CC1	-139*
C=CCn1c(=N)n(CC(=O)c2cccc([N+](=O)[O-])c2)c2ccccc21	-77*
O=C(c1cccs1)N(CCN1CCCCC1)CC1CCCN(C2CCCC2)C1 (centres undefined)	-113*
CNc1sc(C(=O)c2ccc(F)cc2)c(N)c1-c1nc2ccccc2s1	-137*
O=C(CSc1nnc(-c2cccnc2)o1)Nc1cccc(Cl)c1	-119*
CCOc1ccc2nc(NC(=S)N(C)C)sc2c1	-82*
S=C(NCCc1ccccc1)NCc1cccs1	-74*
C/C(=N/Nc1ccccc1C(=O)O)c1cccs1	-89*
COc1ccc(OC)c(-c2cc(C(=O)Nc3c(C)nn(Cc4ccc(Cl)cc4)c3C)no2)c1	58
O=C(O)c1ccc(-c2nc(-c3ccc(Cl)cc3Cl)cs2)cc1	-179*
O=[N+]([O-])c1ccc(N=Cc2sc3ccccc3c2O)cc1	-68*
Cc1ccc(Nc2nc(-c3ccncc3)cs2)cc1	-331*
CCN1/C(=C/C=C/C=C/c2sc3ccccc3[n+]2CC)Sc2ccccc21	126
Cc1cc(C(=O)CSc2ncccn2)c(C)n1-c1cccc(F)c1	-84*
O=C(NC1CCCCCC1)C(=S)NC1CCCCC1	-98*
Cc1ccc(-c2nc3ccc(Cl)cc3n2OC(C)C(=O)O)cc1 (centres undefined)	-127*
CCOC(=O)c1ccc2c(c1)nc(-c1ccccn1)n2CC	-134*
CNC(=O)c1c(Br)cnn1-c1ccc(C)cc1	-158*
Cc1[nH]n(-c2ccccc2)c(=O)c1N=Nc1cccc([N+](=O)[O-])c1	-71*
Cc1ccc(/C=C/C(=O)Nc2cccc3cccnc23)o1	-132*
CN1CCN(/N=C/c2cccc(Cl)c2Cl)CC1	-72*
CCCCCCOC(=O)c1ccc(N)cc1	-114*
SMILES	aSyn 5UTR act
COc1cc(C)c(Cl)c(C)c1S(=O)(=O)NC1CC(C)(C)NC(C)(C)C1	-160*
O=c1[nH]c(COc2ccccc2)nc2ccccc12	-70*
C(=N\Nc1nc2ccccc2s1)/c1ccccn1	101
COc1cccc(Cn2c(=O)sc3ccccc3c2=O)c1	-79*
c1ccc(-c2noc(-c3ccncc3)n2)nc1	-62*
CCOC(=O)c1ccc(NC(=S)N(CCN(C)C)Cc2cccs2)cc1	53
CC(C)(C)OC(=O)N/N=C/c1ccc(Br)cc1	-132*
Cc1ccc(N2C(=O)CC(SCC(=O)Nc3ccc(S(N)(=O)=O)cc3)C2=O)cc1 (centres undefined)	-76*
CCc1nonc1NC(=O)c1oc2cc(Br)ccc2c1C	-113*
CC1CCCC/C1=N\NC(=S)Nc1ccccc1 (centres undefined)	-132*
O=C(NCCCc1ccccc1)c1cccs1	-88*
CN(C)c1ccc(N=C/C=C2\N(C)c3ccccc3C2(C)C)cc1	-114*
Clc1cc(NCc2cccs2)ccc1N1CCOCC1	-105*
C/C(=C\C(=O)c1cccnc1)Nc1ccc(O)cc1	-77*
CCN(CCn1cccn1)C(=O)CCc1nnc(C2(c3ccc(Cl)cc3)CCC2)o1	-86*
Cc1nc(N)sc1C(=O)N/N=C/c1c[nH]c2ccccc12	-79*
Cc1nc2cc(-c3ccccc3)ccc2o1	-67*
C=CCNc1ncnc2c1[nH]c1ccc(Cl)cc12	-197*
CCOC(=O)COc1cccc2c(=O)n(CC(=O)NCc3ccccc3)ccc12	57
COc1ccc(-n2nc3cc(C)c(NC(=S)NC(=O)c4ccccc4C)cc3n2)cc1	-173*
COc1ccc(NC(=O)C=C(C)C)cc1Cl	-122*
O=C(c1cc2cc(Br)ccc2o1)N1CCCC1	-64*
CC1CCc2c(sc(NC(=O)C3CCCO3)c2C#N)C1 (centres undefined)	-114*
Cc1cc(/C=C2\SC(=S)NC2=O)c(C)n1-c1ccc(O)cc1	-68*
O=C(Nc1n[nH]c(=S)s1)c1ccc2ccccc2c1	-115*
SMILES	aSyn 5UTR act
CCCOC(c1ccccc1)(c1ccc(C(F)(F)F)cc1)C(Oc1nc(C)cc(C)n1)C(=O)O (centres undefined)	61
Clc1ccccc1/C=C/c1nc(-c2ccccn2)no1	104
COC(=O)c1ccc2nc(Nc3nc4ccc(F)cc4s3)sc2c1	75
Nc1ccc2nc(-c3cccs3)[nH]c2c1	-156*
COC(=O)c1cc2c(=O)c3ccccc3oc2nc1C	-172*
CCCCN=C1NN=C(c2cc3ccccc3o2)CS1	-106*
CC(NC(=O)c1noc2c1CCCCC2)c1ccccc1 (centres undefined)	-78*
O=C(Nc1cccc(F)c1)c1ccc2c(c1)OCCO2	-111*
Cc1cccc(NC(=O)c2ccc(CN3CCN(Cc4ccccc4)CC3)cc2)c1	-77*
NC(=S)N=Nc1ccc(NN=C(N)N)cc1	68
CCn1c(C)nc2cc(C(=O)OC(C(F)(F)C(F)F)C(F)(F)C(F)F)ccc21	-73*
O=C(Nc1cc(=O)[nH]c(=O)[nH]1)c1cc(Cl)ccc1Cl	-65*
c1ccc(OCCOc2cccc3cccnc23)cc1	-94*
Cc1ccccc1C(=O)Nc1ccc(Cl)cn1	-114*
COc1ccc2nc(C)cc(SCC(=O)N/N=C/c3cccc4ccccc34)c2c1	47
Clc1ccc(N/N=C/c2ccncc2)cc1Cl	-221*
C/C(=N\Nc1cccc(Cl)c1)c1ccncc1	-117*
Cc1ccc(NC(=O)c2ncc(Cl)c(Cl)c2Cl)cc1C	-164*
CCOC(=O)N1CCN(C(=O)c2ccc3nc(N4CCC(C)CC4)sc3c2)CC1	-124*
Cc1ccc(NC(=O)CN2C(=O)N/C(=C/c3ccc(N4CCOCC4)cc3)C2=O)cc1	-118*
CCOC(=O)c1snc(-c2ccc(F)cc2)c1N	-130*
Cc1cccc(OCC(=O)Nc2cc(C)c(C)cc2O)c1	-112*
CCN(CC)c1ccc(/C=N/NC(=O)c2cccc(S(=O)(=O)N3CCOCC3)c2)c(O)c1	129
CCCc1ccc(-c2ccc(F)c(N)c2)nc1	99
Cc1ccccc1OCc1nc2ccccc2c(=O)n1/N=C/c1ccco1	-66*
SMILES	aSyn 5UTR act
CCOC(=O)c1sc(NC(=O)c2cc3c(s2)CCC(C)C3)nc1C (centres undefined)	-101*
NC(=O)CCCn1c(C(=O)c2cc(Cl)c(N)c(Cl)c2)c2ccc([N+](=O)[O-])cc2[n+]1[O-]	71
Cc1ccc(C(=O)NC(C#N)=C(Cl)Cl)cc1	-191*
O=C(CCCc1ccccc1)Nc1cccnc1	-82*
Cc1cc(Cl)ccc1OCC(=O)Nc1ccncc1	-81*
CCn1c(SCc2nc3ccccc3[nH]2)nnc1-c1cnccn1	-90*
Cc1ccc2nsnc2c1S(=O)(=O)N(CCO)Cc1cc2cc3c(cc2[nH]c1=O)OCCO3	-90*
COc1ccc(OCc2cc(C(=O)N(C)Cc3cc(C)no3)no2)c(Cl)c1	-182*
O=C(COc1ccc2cc(Br)ccc2c1)N1CCCC1	-62*
Cc1cccc(OCCn2nnc3ccccc32)c1C	-180*
O=C(/C=C1\NCC2c3ccccc3CCN2C1=O)c1ccccc1 (centres undefined)	-156*
